Values joined by “and” are separate entries in the source; they are usually repeats but may differ in a detail not shown here. Equal values may be shown once. Compounds without any hit were thinned out: in the full panel of roughly 79,000, 15% have a hit. Unmarked numbers belong to inactive results. Active and inactive are the calls of the source. Rule as the data show it: active = growth inhibition above about 70%; inactive = the rest.

The source of these data is PubChem BioAssay (NCI).

Test [1] in a line: NCI Yeast Anticancer Drug Screen. Data for the mec2-1 strain (AID 157). The note with it: S. cerevisiae mec2-1 strain, hits give high values. The gist of the method:
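Yeast mec2-1 mutant treated with compound. Readout: growth inhibition vs vehicle controls.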

Test [2] is described as follows: NCI Yeast Anticancer Drug Screen. Data for the sgs1 mgt1 strain (AID 161).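 Also: 0% = growth of cultures given vehicle only.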 The conditions noted are these: S. cerevisiae sgs1 mgt1 strain, hits give high values. The gist of the method: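 Test agents were incubated with a DNA-repair-mutant yeast strain. Growth was then read and compared against vehicle-treated controls.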
The nature of test [3]: NCI Yeast Anticancer Drug Screen. Data for the cln2 rad14 strain (AID 165).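 Also: 0% = growth equal to vehicle treated cultures.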 The conditions noted are these: S. cerevisiae cln2 rad14 strain, hits give high values. The gist of the method:
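cln2 rad14 yeast strain; compound exposure; growth inhibition read vs vehicle controls.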

Test [4] in a line: NCI Yeast Anticancer Drug Screen. Data for the bub3 strain (AID 167). The conditions noted are these: S. cerevisiae bub3 mutant strain, hits give high values. The gist of the method: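 Screening used yeast with an engineered genetic alteration affecting cell cycle control. Compound-exposed cultures were compared with vehicle cultures, and reduced growth was taken as inhibition.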

Test [5] in a line: NCI Yeast Anticancer Drug Screen. Data for the mlh1 rad18 strain (AID 175). The note with it: S. cerevisiae mlh1 rad18 strain growth inhibition, hits give high values. The essentials: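 Yeast w/ defined DNA-repair lesions; compound exposure; growth vs vehicle controls → % inhibition.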
A short description of test [6]: NCI Yeast Anticancer Drug Screen. Data for the rad50 strain (AID 155).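 Also: 0% = growth of vehicle-only cultures of the same strain.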 The note with it: S. cerevisiae rad50 strain growth inhibition, hits give high values. The essentials: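 Relative growth inhibition (compound vs vehicle) was measured in yeast with a defined repair-gene alteration.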
Setting [7] is: at 5.0 µM (retest, dose inferred, filed as 0.5).
[8] abbreviates: at 50.0 µM (retest, dose inferred, filed as 5.0).

Consider `CC1=NC(C)=C(/C(C)=N/NC(=O)c2ccccc2O)C(C)/C1=C(/C)NNC(=O)c1ccccc1O` (stereo not drawn), for which the growth inhibition in test [1] (setting [7]) was 12%; in test [1] (setting [8]), 12%; in test [1] (at 50.0 µM) it was 75% (active); in test [2] (setting [7]), -1%; in test [2] (setting [8]) it was -1%; in test [2] (at 50.0 µM) it was 81.1% (active). For the same molecule, the growth inhibition is -2% in test [3] (setting [7]); -2% in test [3] (setting [8]); 62% in test [3] (at 50.0 µM); -3% in test [4] (setting [7]); -3% in test [4] (setting [8]); 82.8% (active) in test [4] (at 50.0 µM). Besides, the results for the growth inhibition in test [5] (setting [7]), in test [5] (setting [8]) and in test [5] (at 50.0 µM) were 2%, 2% and 80% (active), respectively.
Turning to `COC(CCC[N+](C)(C)C)CC[N+](C)(C)C` (stereo not drawn), the growth inhibition was 11% in test [6] (setting [7]); 81% (active) in test [6] (setting [8]); 95.9% (active) in test [6] (at 50.0 µM); -9% in test [1] (setting [7]); 83% (active) in test [1] (setting [8]); 97.6% (active) in test [1] (at 50.0 µM). The growth inhibition in test [3] (setting [7]) was 1%; in test [3] (setting [8]), 70% (active); in test [3] (at 50.0 µM) it was 95.9% (active); in test [4] (setting [7]), -9%; in test [4] (setting [8]), 70% (active); in test [4] (at 50.0 µM) it was 97.1% (active). In addition, the growth inhibition was 8% in test [5] (setting [7]), 81% (active) in test [5] (setting [8]) and 96.5% (active) in test [5] (at 50.0 µM).
As for `FC(F)(F)c1nc(S)cc(=S)[nH]1`, the growth inhibition is 4% in test [1] (setting [7]); 17% in test [1] (setting [8]); 24.9% in test [1] (at 50.0 µM); 7% in test [2] (setting [7]); 26% in test [2] (setting [8]); -5.45% in test [2] (at 50.0 µM). Besides, the growth inhibition is -2% in test [3] (setting [7]); 22% in test [3] (setting [8]); 54% in test [3] (at 50.0 µM); -2% in test [4] (setting [7]); 31% in test [4] (setting [8]); 58.3% in test [4] (at 50.0 µM). For the same molecule, the growth inhibition in test [5] (setting [7]) is -4%; in test [5] (setting [8]) it was 10%; in test [5] (at 50.0 µM), -30%.
Regarding `CN(C)c1ccc(/C=N/N=C(\C#N)[S][Sn]([Cl])([c]2ccccc2)[c]2ccccc2)cc1`, the growth inhibition was 98% (active) in test [6] (setting [7]); 95% (active) in test [6] (setting [8]); 97.5% (active) in test [6] (at 50.0 µM); 98% (active) in test [1] (setting [7]); 96% (active) in test [1] (setting [8]); 97.3% (active) in test [1] (at 50.0 µM). Moreover, the growth inhibition was 98% (active) in test [3] (setting [7]); 89% (active) in test [3] (setting [8]); 95% (active) in test [3] (at 50.0 µM); 98% (active) in test [4] (setting [7]); 95% (active) in test [4] (setting [8]); 97% (active) in test [4] (at 50.0 µM). Further, the results for the growth inhibition in test [5] (setting [7]), in test [5] (setting [8]) and in test [5] (at 50.0 µM) were 97% (active), 96% (active) and 97.2% (active), respectively.
As for `COc1cc(/C=C/C(C)=O)ccc1O`, the growth inhibition in test [6] (at 50.0 µM) is 18.1% and 35.2% and 5.45%; in test [1] (at 50.0 µM), -10.4% and 9.95% and -15.9%; in test [2] (at 50.0 µM) it was -6.5% and 21.9% and -16.1%; in test [3] (at 50.0 µM) it was -17.4% and -22.3% and -1.45%; in test [4] (at 50.0 µM) it was 1.7% and 3.35% and 4.4%; in test [5] (at 50.0 µM) it was -4.85% and 23.2% and -20.9%.
For `C1CCC(OC2CCCCO2)OC1` (stereo not drawn), the growth inhibition in test [6] (setting [7]) was -2%; in test [6] (setting [8]), 76% (active); in test [6] (at 50.0 µM), 70.3% (active); in test [1] (setting [7]), -22%; in test [1] (setting [8]) it was 36%; in test [1] (at 50.0 µM), 21.2%. Besides, the growth inhibition in test [3] (setting [7]) was -2%; in test [3] (setting [8]) it was 66%; in test [3] (at 50.0 µM), 65.2%; in test [4] (setting [7]) it was -8%; in test [4] (setting [8]) it was 71% (active); in test [4] (at 50.0 µM) it was 77.3% (active). Further, the growth inhibition in test [5] (setting [7]) is -9%; in test [5] (setting [8]) it was 92% (active); in test [5] (at 50.0 µM), 66%.
In the case of `CN(C)N=Nc1ccc(Cl)c2ncccc12`, the growth inhibition in test [6] (setting [7]) is 3%; in test [6] (setting [8]) it was -2%; in test [6] (at 50.0 µM), 0.2%; in test [1] (setting [7]), -2%; in test [1] (setting [8]), -2%; in test [1] (at 50.0 µM) it was 2.1%. Besides, the growth inhibition is -2% in test [3] (setting [7]); -5% in test [3] (setting [8]); 64.2% in test [3] (at 50.0 µM); -2% in test [4] (setting [7]); 1% in test [4] (setting [8]); -4.15% in test [4] (at 50.0 µM). Further, the growth inhibition is -2% in test [5] (setting [7]), 7% in test [5] (setting [8]) and 6.75% in test [5] (at 50.0 µM).
As to `CSc1cc(C(=O)O)nc(N)n1`, the growth inhibition in test [6] (setting [7]) was 4%; in test [6] (setting [8]), -4%; in test [6] (at 50.0 µM) it was -5.65%; in test [1] (setting [7]), 6%; in test [1] (setting [8]) it was 0%; in test [1] (at 50.0 µM), 5%. In addition, the growth inhibition in test [3] (setting [7]) is 8%; in test [3] (setting [8]), -1%; in test [3] (at 50.0 µM), 28.1%; in test [4] (setting [7]) it was 3%; in test [4] (setting [8]) it was -4%; in test [4] (at 50.0 µM), -17.1%. The results for the growth inhibition in test [5] (setting [7]), in test [5] (setting [8]) and in test [5] (at 50.0 µM) were 4%, -4% and -12.3%, respectively.
On to `FC(F)(F)C(C1=NC(C(F)(F)F)(C(F)(F)F)N=C(N2CCOCC2)O1)C(F)(F)F`, for which the growth inhibition in test [1] (setting [7]) was 16%; in test [1] (setting [8]), 28%; in test [1] (at 50.0 µM), 71.8% (active); in test [2] (setting [7]), 20%; in test [2] (setting [8]), 48%; in test [2] (at 50.0 µM) it was 30.4%. The growth inhibition in test [3] (setting [7]) is 26%; in test [3] (setting [8]) it was 45%; in test [3] (at 50.0 µM), 60.4%; in test [4] (setting [7]), 36%; in test [4] (setting [8]), 80% (active); in test [4] (at 50.0 µM) it was 13.6%. For the same molecule, the growth inhibition is 51% in test [5] (setting [7]), 66% in test [5] (setting [8]) and 39.6% in test [5] (at 50.0 µM).
As to `CCOC(=O)N1CCN(c2cc(C)nc3cc(OC)ccc23)CC1`, the growth inhibition in test [6] (setting [7]) was 4%; in test [6] (setting [8]), -4%; in test [6] (at 50.0 µM), 21.1%; in test [1] (setting [7]), -1%; in test [1] (setting [8]), 1%; in test [1] (at 50.0 µM), 5.9%. Besides, the growth inhibition in test [2] (setting [7]) is 0%; in test [2] (setting [8]) it was -5%; in test [2] (at 50.0 µM), 17.6%; in test [3] (setting [7]), -1%; in test [3] (setting [8]), -5%; in test [4] (setting [7]) it was 3%. The growth inhibition is 1% in test [4] (setting [8]); 59.5% in test [4] (at 50.0 µM); 0% in test [5] (setting [7]); -7% in test [5] (setting [8]); 38.9% in test [5] (at 50.0 µM).
